Data on 40 compounds can be found in PubChem BioAssay (NCATS).

Records with an inconclusive call do not appear. Where a call stands in place of a potency, no number is given. The source made the active and inactive calls. The call rests on the fitted dose curve; in most records, active means well fitted activation curve with a large enough effect; inconclusive means small, poorly fitted or top-dose-only effect; inactive means flat fitted curve, though single readings scatter.
Potency means the concentration at half of the fitted maximal effect.

The experiment is described as follows: Cell Proliferation Assay against the TMD8 Cell Line (Caspase readout at 16 hrs) (AID 651712). As to conditions: TMD8 lymphoma cells, caspase activation luminescence; series mostly up to 46.1 µM. An excerpt:
One class of targeted therapeutics showing early clinical success in killing of ABC DLBCL lines are small molecule inhibitors of the Bruton tyrosine kinase (BTK) 11. Thus, we chose to investigate what additional compounds, if any, would synergize with the BTK inhibitor Ibrutinib (PCI-32765).
Prior to any combination assays, using an NCATS developed oncology compound library called the Mechanism of Interrogation Plate (MIPE), two well studied ABC DLBCL lines (TMD8 and HBL1) were screened using a cell viability assay (CellTiterGlo) and a 12-point titration series for each single agent. These initial experiments offered insight into the concentration range that offered the best coverage of activity and non-activity to assure relevant data is generated. In addition to the viability signature associated with this library, we examined the apoptotic response of each agent versus the TMD8 line as judged by caspase 3/7 activation. Activity was assayed at both 8 and 16 hour time-points to gain an appreciation of which agents induced an apoptotic response in a reasonable timeframe from a therapeutic exposure perspective. MIPE was also assayed for single agent viability in a human mesenchymal stem cell (hMSC) line as a surrogate of each library members potential therapeutic index.
The combination plates were then generated by choosing 20 of the best compounds from this single agent screen and plated in the presence of the BTK inhibitor. The first analysis was carried out using 6x6 dose response blocks for each of the 20 compounds. […] In addition to the cell viability assay, the parallel caspase 3/7 activation and viability in hMSC assays were carried out in the 10x10 format.
A total of 500 log growing TMD8 cells are seeded per well in 5 uL of a RPMI with glutamine (or Glutamax), without phenol red plus 5% FBS and 1X Pen/Strep into 1536 -solid white high base tissue culture treated Greiner One Bio Plates (789173-F) using a multidrop combi dispenser and a small sterile cassette. Compounds and controls totaling 23nL per well (negative control DMSO and positive control 9.2 uM Bortezomib-final) are immediately added to the plates using a 1536 head pin tool from Kalypsys. The plates are then covered with stainless steel gasket lids from Kalypsys and incubated for either 16 hours at 37C under 95% relative humidity with 5% CO2. After the desired incubation time, the plates are removed and allowed to reach room temperature before 3 uL of the Caspase Glo reagent (Promega) is added using an Aurora Flying Reagent Dispenser Bioraptor. The plates are then spun at 1000 rpms to remove bubbles and incubated for 15 minutes at room temperature before read on a ViewLux using a luminescent filter with a 10 second exposure. The relative luciferase units are used to calculated percent activity using DMSO as 0% and Bortezomib as 100%.
For `C[C@H](NC(=O)Cc1cc(F)cc(F)c1)C(=O)N[C@@H]1C(=O)N(C)c2ccccc2-c2ccccc21`, the Potency result was “inactive”.

For `CCc1cc(Nc2nccc(-c3c(-c4ccc(OC)c(C(=O)Nc5c(F)cccc5F)c4)nc4ccccn34)n2)c(OC)cc1N1CCC(N2CCN(S(C)(=O)=O)CC2)CC1`, the Potency result was “inactive”.

As for `COc1ccc(COc2cc3oc(=O)c4cc(C(C)O)ccc4c3cc2OC)cc1` (stereo not given), the Potency result was “inactive”.

Consider `Cc1cccc(-c2[nH]c(C(C)(C)C)nc2-c2ccc3nccnc3c2)n1`, for which the Potency entry was “inactive”.

Consider `CN([C@@H](Cc1ccc(OS(=O)(=O)c2cccc3cnccc23)cc1)C(=O)N1CCN(c2ccccc2)CC1)S(=O)(=O)c1cccc2cnccc12`, for which the Potency entry was “inactive”.

Turning to `S=C(NCc1ccc2c(c1)OCO2)N1CCN(c2ncnc3c2oc2ccccc23)CC1`, the Potency entry is “inactive”.

Take `N#CC[C@H](C1CCCC1)n1cc(-c2ncnc3[nH]ccc23)cn1`: the Potency result is “inactive”.

On to `CC(c1cc2ccccc2s1)N(O)C(N)=O` (stereo not given), for which the Potency entry was “inactive”.

As to `CCCc1nn(C)c2c(=O)[nH]c(-c3cc(S(=O)(=O)N4CCN(C)CC4)ccc3OCC)nc12`, the Potency entry is “inactive”.

For the compound `NC(=O)c1ccc(I)c([N+](=O)[O-])c1`, the Potency result is “inactive”.

As for `NC(=O)c1ccc(-c2nc(-c3ccc4c(c3)OCCO4)c(-c3ccccn3)[nH]2)cc1`, the Potency result is “inactive”.

As for `COc1ccccc1[C@H](c1cccc2ccccc12)[C@@](C)(C#N)C(=O)N1CCC(c2cccc(C(F)(F)F)c2)CC1`, the Potency entry was “inactive”.

Regarding `CO[C@@H]1[C@H](N(C)C(=O)c2ccccc2)C[C@H]2O[C@]1(C)n1c3ccccc3c3c4c(c5c6ccccc6n2c5c31)C(=O)NC4`, the Potency is 2.09 µM (active).

On to `COc1ccc(CCN2CCN(CCCc3ccccc3)CC2)cc1OC`, for which the Potency result is “inactive”.

Consider `Cc1ccc(NC(=O)c2cccc(C(C)(C)C#N)c2)cc1Nc1ccc2ncn(C)c(=O)c2c1`, for which the Potency is 26.4 µM (active).

As for `Cc1cc(C=c2sc3nc4ccccc4n3c2=O)c(C)n1-c1ccccc1`, the Potency result was “inactive”.

`CCN(c1ccccc1)c1cc(NC)[n+](C)c(C)n1`: the Potency entry was “inactive”.

Regarding `Cc1csc(NC(=O)c2sc3nc4c(c(C(F)(F)F)c3c2N)CCC4)n1`, the Potency entry is “inactive”.

In the case of `O=C(C1CC1)N1CC[C@@H](Cn2c(-c3ccc(-c4ccc5occc5c4)cc3)nc3cnccc32)C1`, the Potency is 8.33 µM (active).

Take `CS(=O)(=O)c1cccc(CNc2nc(Nc3ccc4c(c3)CCC(=O)N4)ncc2C(F)(F)F)c1`: the Potency entry was “inactive”.

Turning to `COc1ccc(CC2=NN3C([C@@H](CCc4ccccc4)[C@@H](C)O)=NC(C)C3C(=O)N2)cc1OC` (stereo not given in full), the Potency entry was “inactive”.

On to `CCOc1cc(C=C2C(=O)N(c3ccccc3)N=C2C)cc(Cl)c1OCC(=O)OC`, for which the Potency entry is “inactive”.

Regarding `O=C(OCC#CCSc1nnc(-c2ccc3ccccc3c2)o1)c1cc2ccccc2s1`, the Potency entry was “inactive”.

On to `CCC(=O)N[C@H]1CC[C@H](C(=O)N(C)c2ccc(-c3nc4ccccc4o3)cc2)C1`, for which the Potency entry is “inactive”.

In the case of `Fc1ccc(Cl)cc1-c1nc(Nc2ccncc2)c2nccnc2n1`, the Potency result is “inactive”.

In the case of `CNC(=O)c1ccccc1Sc1ccc2c(/C=C/c3ccccn3)n[nH]c2c1`, the Potency result was “inactive”.

In the case of `CC(C)C[C@H](NC(=O)[C@@H](O)[C@H](N)Cc1ccccc1)C(=O)O`, the Potency entry was “inactive”.

For `CN(C)C(=O)c1ccc(S(=O)(=O)c2ccc(NC(=O)[C@@](C)(O)C(F)(F)F)c(Cl)c2)cc1`, the Potency entry is “inactive”.

As to `CS(=O)(=O)Oc1ccc2c(NC(N)=O)c(C(=O)c3ccc(Cl)cc3Cl)oc2c1`, the Potency entry was “inactive”.

With `C#Cc1cccc(Nc2ncnc3cc(OCCOC)c(OCCOC)cc23)c1`, the Potency result is “inactive”.

For the compound `CNC(=O)c1ccc(N2C(=S)N(c3ccc(C#N)c(C(F)(F)F)c3)C(=O)C2(C)C)cc1F`, the Potency entry is “inactive”.

With `O=C(O)CCc1ccc(NCc2cccc(Oc3ccccc3)c2)cc1`, the Potency result is “inactive”.

With `CCCn1c(=O)c2[nH]c(C34CC5CC3C[C@@H](C5)C4)nc2n(CCC)c1=O`, the Potency was 18.7 µM (active).

For the compound `Cn1cc(-c2ccc3nnc(C(F)(F)c4ccc5ncccc5c4)n3n2)cn1`, the Potency result was “inactive”.

With `Cc1cc2c(C(C)C)c(O)c(O)c(C=O)c2c(O)c1-c1c(C)cc2c(C(C)C)c(O)c(O)c(C=O)c2c1O`, the Potency entry was “inactive”.

As for `CC(C)(Sc1ccc(CCN(CCCCC2CCCCC2)C(=O)NC2CCCCC2)cc1)C(=O)O`, the Potency entry was “inactive”.

For the compound `Nc1cccc(S(=O)(=O)N2CCCN(S(=O)(=O)c3ccc4c(c3)OCCO4)CC2)c1`, the Potency result was “inactive”.

On to `CC(C)OC(=O)C1=CN(C(=O)c2ccc(F)c(F)c2)CC(C)(C)c2c1[nH]c1ccccc21`, for which the Potency entry is “inactive”.

`O=C1[C@H](Cc2ccc(O)cc2)N2C(=O)CCN(C(=O)NCc3ccccc3)[C@H]2CN1Cc1cccc2ccccc12`: the Potency is 23.5 µM (active).

As to `CCC(C)n1ncn(-c2ccc(N3CCN(c4ccc(OC[C@H]5CO[C@](Cn6cncn6)(c6ccc(Cl)cc6Cl)O5)cc4)CC3)cc2)c1=O` (stereo not given in full), the Potency entry is “inactive”.
